# Results filed as inconclusive are left out. Where a call stands in place of a potency, no number is given. Calls of active or inactive are those of the source. The call rests on the fitted dose curve; in most records, active means well fitted activation curve with a large enough effect in the repeat runs; inconclusive means weak or mixed curves; inactive means no such curve, though single readings can be large or run the other way.
# Experiment: qHTS assay for small molecules that induce genotoxicity in human embryonic kidney cells expressing luciferase-tagged ATAD5 (AID 651632); further: nearly all actives have a fitted effect of over 15% in size
# Details: HEK293T ATAD5-luciferase induction, 16 h; series mostly up to 83.3 µM
# Source text: U.S. Tox21 Program National Center for Advancing Translational Sciences [NCATS] NIH Chemical Genomics Center [NCGC] U.S. Environmental Protection Agency [EPA] National Institutes of Environmental Health Sciences [NIEHS] National Toxicology Program [NTP] U.S. Food and Drug Administration [FDA] Tox21 Assay Overview: As cancer cells divide rapidly and during every cell division they need to duplicate their genome by DNA replication. The failure to do so results in the cancer cell death. Based on this concept, many chemotherapeutic agents were developed but have limitations such as low efficacy and severe side effects etc. A new cell based assay was developed to find the compounds that effectively block DNA replication either by directly damaging DNA or by inhibiting other cellular mechanisms. Enhanced Level of Genome Instability Gene 1 (ELG1; human ATAD5) protein levels increase in response to various types of DNA damage. Using a luciferase reporter-gene tagged with ATAD5, a cell-based assay [developed by Kyungjae Myung, NHGRI, NIH] was used to measure the induction of ATAD5 in human embryonic kidney cells (HEK293T). So, increase in luciferase activity can be used to identify the compounds that cause genetic stress.
# Tox21 Assay Protocol Summary: For genotoxicity screening, 2,000 cells in 5 uL/well were dispensed into white, solid-bottom 1536-well plates using a Multidrop Combi (Thermo Scientific) dispenser. Following transfer of 23 nL compound or DMSO vehicle by a pin tool, the plates were incubated 16 hr at 37C and 5% CO2. 5 ul Amplite (AAT Bioquest, Inc.) was then added to each plate and following 30 min incubation at room temperature, luciferase activity was quantified on a ViewLux CCD-based plate reader.
# Potency means the concentration at half of the fitted maximal effect.
row,Compound,Potency
1,O=Cc1c2ccccc2c(Cl)c2ccccc12,inactive
2,COc1ccccc1N1CCN(CCCCNC(=O)c2ccc(-c3ccc(C(C)=O)cc3)cc2)CC1,inactive
3,CC(=O)OCC(=O)NCCCOc1cccc(CN2CCCCC2)c1,inactive
4,CC(=O)[C@H]1[C@H](C#N)C[C@H]2[C@@H]3CC=C4C[C@@H](O)CC[C@]4(C)[C@H]3CC[C@@]21C,inactive
5,CC1(C)[C@@H](OC(=O)CCC(=O)O)CC[C@]2(C)[C@H]3C(=O)C=C4[C@@H]5C[C@@](C)(C(=O)O)CC[C@]5(C)CC[C@@]4(C)[C@]3(C)CC[C@@H]12,inactive
6,CC(C)(c1ccccc1)c1ccccc1,inactive
7,O=C1NC(=O)c2cc([N+](=O)[O-])ccc21,inactive
8,CC(=O)c1ccc([N+](=O)[O-])cc1,inactive
9,C=C1CCC2CC1C2(C)C (stereo not given),inactive
10,Oc1c(I)cc(I)c2cccnc12,inactive
11,O=c1cc(-c2ccccc2)oc2cc(O)cc(O)c12,inactive
12,COC(=O)CS,inactive
13,C=C1C[C@@]23CC[C@H]4[C@@](C)(CCC[C@@]4(C)C(=O)O[C@@H]4O[C@H](CO)[C@@H](O)[C@H](O)[C@H]4O)[C@@H]2CC[C@]1(O[C@@H]1O[C@H](CO)[C@@H](O)[C@H](O[C@@H]2O[C@H](CO)[C@@H](O)[C@H](O)[C@H]2O)[C@H]1O[C@@H]1O[C@H](CO)[C@@H](O)[C@H](O)[C@H]1O)C3,inactive
14,CC(C)=CCC/C(C)=C/CC/C(C)=C/CCC(=O)OC/C=C(\C)CCC=C(C)C,inactive
15,CCOc1ccc(Cc2nccc3cc(OCC)c(OCC)cc23)cc1OCC,inactive
16,O=C(O)c1cccc(-c2noc(-c3ccccc3F)n2)c1,0.0237 µM (active)
17,C[C@@]12CCC[C@H]1[C@@H]1CC[C@H]3C[C@@H](O)CC[C@]3(C)[C@H]1CC2,inactive
18,COC(=O)CCS,inactive
19,O=c1[nH]c2ccc(Cl)cc2o1,inactive
20,N#CCCN(CCO)CCO,inactive

row,Compound,Potency
1,Cc1ccc(OC(=O)c2ccccc2O)cc1,inactive
2,C[C@]1(Cn2ccnn2)[C@H](C(=O)O)N2C(=O)C[C@H]2S1(=O)=O,inactive
3,Cc1cccc(O)c1N,inactive
4,COc1ccccc1Oc1c(NS(=O)(=O)c2ccc(C(C)(C)C)cc2)nc(-c2ncccn2)nc1OCCO,inactive
5,CC(=O)N/N=C/c1ccc([N+](=O)[O-])o1,inactive
6,CC(=O)NC1(c2cccc(F)c2)CCN(CC[C@@]2(c3ccc(Cl)c(Cl)c3)CN(c3ccccc3)C(=O)CO2)CC1,inactive
7,CC(C)(O)c1ccc(CNC(=O)c2cccnc2Oc2ccc3nonc3c2)cc1,inactive
8,CCC1CO1 (stereo not given),inactive
9,O=C(CCCN1CC=C(n2c(=O)[nH]c3ccccc32)CC1)c1ccc(F)cc1,inactive
10,CN1CCCN=C1COC(=O)C(O)(c1ccccc1)C1CCCCC1 (stereo not given),inactive
11,CCOC(=O)c1ccc(OCCN2C[C@H](O)[C@@H](O)[C@H](O)[C@H]2CO)cc1,inactive
12,C=COCC(C)C,inactive
13,CC(=O)Oc1ccc([N+](=O)[O-])cc1CCl,inactive
14,c1cc(N(CC2CO2)CC2CO2)ccc1Cc1ccc(N(CC2CO2)CC2CO2)cc1 (stereo not given),15.4 µM (active)
15,CCCCC(CC)CN (stereo not given),inactive
16,CCCCCCCCOc1ccc(C(=O)O)cc1,inactive
17,CO/N=C(/C(=O)N[C@@H]1C(=O)N2C(C(=O)O)=C(COC(N)=O)CS[C@H]12)c1ccco1,inactive
18,O[C@@H]1CO[C@H]2[C@@H]1OC[C@@H]2O,inactive
19,OC[C@H]1O[C@@H](n2cnc3c(=S)nc[nH]c32)[C@H](O)[C@@H]1O,inactive
20,CC1CC(OC(=O)C(O)c2ccccc2)CC(C)(C)N1C (stereo not given),inactive

# Source: PubChem BioAssay (Tox21)
